Most compounds without a hit are left out; they make up all but 7.5% or so of the library.
NPC1 prom act – activates the NPC1 promoter | Huh7 NPC1 promoter luciferase reporter, 24 h | Potency, µM (series often up to 9.22 µM), for the others: top-dose activation, actives largely listed as activators | 320,000 compounds, 2.4% hits; also: % of control where 0% means no effect; nearly all actives have a fitted effect of over 60% in size
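Readout is luciferase luminescence, reflecting NPC1 promoter activation in stably transfected Huh7 cells after 24 h compound exposure at 37 °C in reduced-serum medium with 10% FBS.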
Luc counter – counter-screen: inhibitors of Kinase-Glo firefly luciferase | Potency, µM (doses to about 38.3 µM), for inactives: at the highest dose activity change, negative = inhibition, actives largely listed as inhibitors | Kinase-Glo luciferase, ATP luminescence, 8 min | 200,000 compounds, 0.28% hits | AID 1379; also: % is scaled to controls: 0 for no effect and ±100 for the full control effect; nearly all actives have a fitted effect of over 60% in size
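Luminescence was the read-out, taken after 8-minute incubation at ambient temperature. Luciferase turned over luciferin with 10 uM ATP in imidazole pH 7.2 buffer containing KCl, MgCl2, Tween 20 and BSA.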
Rab9 prom act – Rab9 promoter activation. Huh7 Rab9 promoter-luciferase reporter, luminescence, 24 h. Potency, µM (top dose mostly 9.22 µM), without a hit: at the highest dose activation, negative = inhibition, most hits filed as activators. 320,000 compounds, 2.8% hits. AID 485297; also: % of control where 0% means no effect; nearly all actives have a fitted effect of over 60% in size
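Using Huh7 cells stably transfected with Rab9 promoter–luciferase, compounds were incubated 24 h at 37 °C, 5% CO2; luciferase luminescence was read 10 min after reagent addition.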
SMN2 splice up – enhancers of SMN2 splice variant expression | HEK293 SMN2-luciferase splicing reporter, luminescence, 30-36 h | Potency, µM (titrated, usually from 46.1 µM), without a hit: at the top dose activity change, positive = activation, hits mostly activators | 210,000 compounds, 2.8% hits | AID 1458; also: % of control where 0% means no effect; nearly all actives have a fitted effect of over 55% in size
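qHTS luciferase splicing reporter: luminescence rises when SMN2 exon 7 is included in transfected HEK293 cells. Compound exposure lasted 30-36 h at 37C, with 4.5 mM final sodium butyrate as control, followed by a ONE-Glo read.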
ELG1 genotoxic – induces genotoxicity in HEK293T cells with luciferase-tagged ELG1. HEK293T ELG1-luciferase reporter, luminescence, 16 h. Potency, µM (doses to about 46 µM), without a hit: at the top dose activity change, positive = activation, actives largely listed as activators. 330,000 compounds, 1.3% hits; also: % of control where 0% means no effect; nearly all actives have a fitted effect of over 60% in size
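16 hr compound incubation (37 °C, 5% CO2) of HEK293T cells carrying luciferase-tagged ELG1; luciferase then measured by ONE-Glo luminescence after 30 min at RT.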
FLuc counter – firefly luciferase modulation, counter-screen for miR-21 project; P08659; purified FLuc, Km substrates, luminescence inhibition; Potency, µM (doses to about 57.5 µM), inactives show at the top dose activity change, negative = inhibition, hits mostly inhibitors; 360,000 compounds, 6.9% hits;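 also: plate controls were vehicle for no effect and reference inhibitor for full effect; nearly all actives have a fitted effect of over 55% in size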
Target sequence (P08659 whole entry, looked up): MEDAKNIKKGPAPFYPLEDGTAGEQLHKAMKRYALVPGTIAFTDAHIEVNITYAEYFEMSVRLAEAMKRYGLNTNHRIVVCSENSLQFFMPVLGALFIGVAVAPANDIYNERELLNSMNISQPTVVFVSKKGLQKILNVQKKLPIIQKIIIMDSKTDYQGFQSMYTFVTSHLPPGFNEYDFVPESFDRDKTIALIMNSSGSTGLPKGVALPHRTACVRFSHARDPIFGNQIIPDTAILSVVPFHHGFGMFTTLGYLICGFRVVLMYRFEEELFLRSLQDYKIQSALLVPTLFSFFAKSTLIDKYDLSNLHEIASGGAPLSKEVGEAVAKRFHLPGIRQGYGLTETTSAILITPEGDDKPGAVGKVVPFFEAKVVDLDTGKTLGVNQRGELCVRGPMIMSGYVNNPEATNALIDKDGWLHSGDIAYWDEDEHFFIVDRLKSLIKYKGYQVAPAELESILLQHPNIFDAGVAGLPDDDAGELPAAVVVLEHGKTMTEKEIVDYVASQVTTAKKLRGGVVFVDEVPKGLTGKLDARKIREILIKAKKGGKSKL
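Biochemical qHTS of compounds, final roughly 60 µM downward over six points, against 10 nM purified firefly luciferase using Km concentrations of substrates (10 uM D-luciferin, 10 uM ATP) in Tris acetate pH 7.5 buffer; luminescence output.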
Numbers without * were called inactive; [ ] = another dose, or the depositor's remark. Calls follow the shape of the dose curve; as a rule, active = well fitted curve in the direction sought with a large enough effect; inconclusive = small, poorly fitted or top-dose-only effect, or another doubt; inactive = no such curve, though single readings can be large; an effect the other way counts as inactive or inconclusive. Potency is read from the fitted curve at half-maximal effect.

What do the screens show for `Cc1nn(Cc2c(F)c(F)c(F)c(F)c2F)c(C)c1NC(=O)c1cccc(COc2ccc(Cl)cc2)c1`?
NPC1 prom act: inconclusive; Luc counter: -2.6%; Rab9 prom act: inconclusive; SMN2 splice up: 17.8µM*; ELG1 genotoxic: 12.6%; FLuc counter: 12µM*

What do the screens show for `Cc1ccc2c(c1)N(CC(=O)NCCCN1CCCCC1)C(=O)CO2`?
NPC1 prom act: 1.7%; Rab9 prom act: 2.5%; ELG1 genotoxic: 0.2%; FLuc counter: 3.0%

How did Fc1ccccc1Cn1nnc(-c2ccc3c(c2)OCO3)n1 do in these assays?
NPC1 prom act: 2µM*; Luc counter: -2.8%; Rab9 prom act: 1.12µM*; SMN2 splice up: 12.6µM*; ELG1 genotoxic: inconclusive; FLuc counter: 2.13µM*

How did COc1ccc2oc(=O)c(C(=O)Nc3ccccc3C)cc2c1 do in these assays?
NPC1 prom act: 3.16µM*; Rab9 prom act: 3.16µM*; ELG1 genotoxic: inconclusive; FLuc counter: 1.69µM*

Results for Cc1cc(-c2nnc3n2N=C(c2ccc(-c4ccccc4)cc2)CS3)n[nH]1 ?
NPC1 prom act: -0.7%; Rab9 prom act: -7.4%; ELG1 genotoxic: 0.0%; FLuc counter: 16.9µM*

How did O=C(Nc1ccc([N+](=O)[O-])cc1)C(=O)Nc1cccc(C(=O)O)c1 do in these assays?
NPC1 prom act: inconclusive; Rab9 prom act: inconclusive; ELG1 genotoxic: inconclusive; FLuc counter: 0.019µM*

What do the screens show for `Cc1cccc(N2CCN(C(=O)C3CCCN(S(=O)(=O)c4ccc(Br)s4)C3)CC2)c1C` (stereo unspecified)?
SMN2 splice up: -56.0%; FLuc counter: -1.1%

Results for Cc1c(C(=O)NCc2ccco2)oc2ccc(Br)cc12 ?
NPC1 prom act: 18.8%; Rab9 prom act: 16.5%; ELG1 genotoxic: -0.6%; FLuc counter: inconclusive

What do the screens show for `O=C(Cn1ncc2c3ccccc3n(Cc3ccc(Cl)cc3)c2c1=O)NCc1ccccn1`?
SMN2 splice up: -0.3%; FLuc counter: 3.7%

What do the screens show for `O=C(C1CCN(S(=O)(=O)Cc2ccccc2)CC1)N1CCN(c2ccccc2F)CC1`?
FLuc counter: -1.3%

What do the screens show for `COC1CCC(C(=O)c2ccc3nc4c(cc3c2)CCCO4)CC1` (stereo unspecified)?
Luc counter: 0.1%; SMN2 splice up: 12.6µM*

How did COc1ccc(F)cc1S(=O)(=O)NCC(c1ccco1)S(=O)(=O)c1ccc(F)cc1 (stereo unspecified) do in these assays?
FLuc counter: -6.8%

How did CCN(CC)c1ccc(/C=N/NC(=O)Nc2ccccc2)cc1 do in these assays?
NPC1 prom act: 3.98µM*; Luc counter: 0.3%; Rab9 prom act: 3.16µM*; SMN2 splice up: 20µM*; ELG1 genotoxic: -8.2%; FLuc counter: 5.36µM*

Results for COc1ccc(NC(=O)c2ccco2)cc1NC(=O)C(C)(C)Oc1ccc(Cl)cc1 ?
SMN2 splice up: -18.4%; FLuc counter: -17.6%

Results for CC(C)Oc1ccc(CNC(=O)c2ccc(CS(=O)Cc3ccccc3Cl)o2)cc1 (stereo unspecified) ?
FLuc counter: -18.2%

Results for O=C(Nc1csc([N+](=O)[O-])c1)Nc1ccccc1Cl ?
NPC1 prom act: 13.9%; Rab9 prom act: 15.1%; ELG1 genotoxic: -6.2%; FLuc counter: 16.9µM*

What do the screens show for `Cc1nn(-c2ccccc2)c(-n2cccc2)c1C(=O)N1CCN(c2ccccc2)CC1`?
SMN2 splice up: -6.9%; FLuc counter: 1.6%

Results for Cc1cccc(Nc2ncnc3c2cnn3C)c1 ?
NPC1 prom act: 1.1%; Luc counter: 2.4%; Rab9 prom act: -1.4%; SMN2 splice up: 1.6%; ELG1 genotoxic: inconclusive; FLuc counter: -4.4%

Results for Cc1cnn(C(=S)NCc2ccc(Cl)cc2)c1 ?
NPC1 prom act: -0.7%; Luc counter: -5.9%; Rab9 prom act: 0.8%; SMN2 splice up: -25.5%; ELG1 genotoxic: -4.8%; FLuc counter: -13.0%

How did Brc1ccc(-c2csc(N/N=C/c3ccco3)n2)cc1 do in these assays?
NPC1 prom act: inconclusive; Luc counter: 1.2%; Rab9 prom act: inconclusive; SMN2 splice up: inconclusive; ELG1 genotoxic: 4.0%; FLuc counter: inconclusive

How did CN1CCN(c2ccc(NC(=O)C(C)(c3ccccc3)c3ccccc3)cc2)CC1 do in these assays?
NPC1 prom act: -5.2%; Rab9 prom act: -0.3%; ELG1 genotoxic: -3.0%; FLuc counter: 1.4%

How did CCCCCOC(=O)c1ccc(NC(=O)c2cccc(NC(=O)c3ccccc3C(=O)O)c2)cc1 do in these assays?
NPC1 prom act: 1.7%; Rab9 prom act: 0.2%; ELG1 genotoxic: -2.0%; FLuc counter: 19µM*

How did Cc1ccc(NC(CC(=O)c2ccccc2)c2ccc(F)cc2)cc1 (stereo unspecified) do in these assays?
NPC1 prom act: 3.1%; Luc counter: -5.9%; Rab9 prom act: 0.2%; SMN2 splice up: 8.8%; ELG1 genotoxic: -0.7%; FLuc counter: -1.0%

What do the screens show for `CCn1ccc2cc(S(=O)(=O)N3CCC(C(=O)NCCc4ccccc4Cl)CC3)ccc21`?
FLuc counter: -1.2%

What do the screens show for `CC(C)CCNC(=O)Cn1cc(S(=O)(=O)Cc2ccc(F)cc2)c2ccccc21`?
FLuc counter: -10.3%

What do the screens show for `COc1ccc(NC(=S)NC(=O)c2ccccc2Cl)cc1`?
NPC1 prom act: 26.9%; Luc counter: -0.7%; Rab9 prom act: inconclusive; ELG1 genotoxic: -11.4%; FLuc counter: inconclusive

How did CCOc1ccc(-c2cnc(NCc3ccc(OC)cc3OC)n2C)cc1 do in these assays?
SMN2 splice up: 0.3%; FLuc counter: 2.8%

What do the screens show for `c1ccc(-c2cnc(-c3ccccc3)nc2)cc1`?
NPC1 prom act: 0.562µM*; Luc counter: -25.5%; Rab9 prom act: 0.355µM*; SMN2 splice up: 7.08µM*; ELG1 genotoxic: inconclusive; FLuc counter: 0.301µM*

Results for Cc1c(NC(=O)c2ccc3c(c2)C(=O)N(Cc2ccco2)C3=O)cccc1C(=O)O ?
NPC1 prom act: 0.1%; Luc counter: 2.8%; Rab9 prom act: -9.1%; SMN2 splice up: -7.8%; ELG1 genotoxic: 0.6%; FLuc counter: 15.1µM*

What do the screens show for `COc1cccc(C(=O)N2c3nc(-c4ccco4)nn3C3(CCCCC3)[C@@H]3CCCC[C@@H]32)c1`?
FLuc counter: 0.7%

What do the screens show for `COc1cccc(-c2cc(C(=O)N3CCCCC3C)no2)c1` (stereo unspecified)?
NPC1 prom act: 1.58µM*; Luc counter: 1.8%; Rab9 prom act: 2.24µM*; SMN2 splice up: 17.8µM*; ELG1 genotoxic: 9.2µM*; FLuc counter: 8.49µM*

What do the screens show for `CCOC(=O)CSc1nc2cc3c(cc2c(=O)n1CCCC(=O)NCCc1ccc(OC)c(OC)c1)OCO3`?
FLuc counter: 4.5%

How did O=C(NCCc1c[nH]c2ccccc12)c1c(Cl)nc2sccn12 do in these assays?
NPC1 prom act: inconclusive; Luc counter: -3.5%; Rab9 prom act: inconclusive; SMN2 splice up: 5.7%; ELG1 genotoxic: 6.3%; FLuc counter: 0.9%
